Shown are actives, neighbours in structure and some others; about 2.6% of the full set was active somewhere.
Cruzain inh Det: qHTS Assay for Promiscuous and Specific Inhibitors of Cruzain (with detergent); Cruzipain (Trypanosoma cruzi), P25779; purified cruzain, Z-FR-AMC fluorescence, 0.01% Triton; Potency, µM, most hits filed as inhibitors; 200,000 compounds, 0.43% hits; note: nearly all actives have a fitted effect of over 40% in size
Target sequence (P25779 123-467 limits assumed): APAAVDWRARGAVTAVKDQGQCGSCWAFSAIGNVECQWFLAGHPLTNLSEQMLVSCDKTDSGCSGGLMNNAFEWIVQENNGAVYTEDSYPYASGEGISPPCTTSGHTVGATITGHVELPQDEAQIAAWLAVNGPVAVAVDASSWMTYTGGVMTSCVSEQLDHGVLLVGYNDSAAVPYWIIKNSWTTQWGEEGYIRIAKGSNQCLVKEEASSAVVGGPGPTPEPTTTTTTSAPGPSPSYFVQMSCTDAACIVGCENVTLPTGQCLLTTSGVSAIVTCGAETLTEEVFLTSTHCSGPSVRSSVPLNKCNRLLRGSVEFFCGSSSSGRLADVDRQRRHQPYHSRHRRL
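Cruzain (1.5 nM) preincubated 15 min at RT with compound in 100 mM sodium acetate pH 5.5, 5 mM DTT, 0.01% Triton X-100. Reaction started with 2 uM Z-FR-AMC; AMC fluorescence (ex 360/em 450 nm) change over 60 s gave rate.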
Cruzain noTriton: qHTS Assay for Promiscuous and Specific Inhibitors of Cruzain (without detergent); purified cruzain, Z-FR-AMC fluorescence, no detergent; AID 1476, 2009; Cruzipain (Trypanosoma cruzi), P25779; 200,000 compounds, 2.3% hits; Potency, µM, actives largely listed as inhibitors; note: nearly all actives have a fitted effect of over 40% in size
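Purified cruzain at 1.5 nM, pre-incubated 15 min with compound at room temperature in 100 mM sodium acetate pH 5.5, 5 mM DTT, 0.00005% Triton X-100. Reaction started with 2 uM Z-FR-AMC; AMC fluorescence increase over 60 s gives rate.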
A number is an active result. Calls come from the whole dose curve; as a rule, active = well fitted curve in the direction sought with a large enough effect; inconclusive = small, poorly fitted or top-dose-only effect, or another doubt; inactive = no such curve, though single readings can be large; an effect the other way counts as inactive or inconclusive.

For Cc1cc(C)cc(N2C(=O)CS(=O)(=O)C23C(=O)N(Cc2ccccc2)c2ccccc23)c1 (stereo unspecified) the results were Cruzain inh Det inactive and Cruzain noTriton 6.31µM.
COc1ccc(Cl)cc1NC(=O)Cn1cccc1 was read as Cruzain inh Det inactive and Cruzain noTriton inactive.
For COc1ccc(NC(=O)COc2ccc(N(C)S(=O)(=O)c3ccc(C)cc3)cc2)cc1 the results were Cruzain inh Det inactive and Cruzain noTriton inactive.
For Cc1cc(C)cc(OCc2ccc(C(=O)Nc3ccccc3F)o2)c1 the results were Cruzain inh Det inactive and Cruzain noTriton inactive.
`O=C(NC(=S)Nc1ccc(NC(=O)c2cccs2)cc1)c1cc2ccccc2o1` gave Cruzain inh Det inactive and Cruzain noTriton inconclusive.
For CCC(=O)NCCc1nc2ccccc2[nH]1 the results were Cruzain inh Det inactive and Cruzain noTriton inactive.
COc1cccc(/C=C(\C#N)c2nc3ccc(C)cc3[nH]2)c1 was read as Cruzain inh Det inactive and Cruzain noTriton inconclusive.
Cc1ccc(N(CC(=O)NCCc2ccccc2)S(=O)(=O)N(C)C)cc1 was read as Cruzain inh Det inactive and Cruzain noTriton inactive.
Screening Cc1ccc(CSc2ncc(Cl)c(C(=O)Oc3ccc(F)cc3)n2)cc1 returned Cruzain inh Det inactive and Cruzain noTriton inactive.
Screening CCC(CC)c1nnc(NC(=O)c2ccc(S(=O)(=O)N3CCc4ccccc4C3)cc2)s1 returned Cruzain inh Det inactive and Cruzain noTriton inconclusive.
O=C(CCn1c(=O)c2cccn2c2cccnc21)N1CCN(c2cccc(C(F)(F)F)c2)CC1 was read as Cruzain inh Det inactive and Cruzain noTriton inactive.
`COc1ccc2cc(C(=O)NCc3ccc4c(c3)CCN4C(=O)c3ccc(C)cc3)[nH]c2c1` gave Cruzain inh Det inactive and Cruzain noTriton 13µM.
For CCOC(=O)c1ccc(N2CCN(c3cccc(Cl)c3)CC2)c(NC(=O)Nc2ccc(Cl)cc2)c1 the results were Cruzain inh Det inactive and Cruzain noTriton 4µM.
For CCOc1ccc(-c2nn(-c3ccccc3)cc2/C=C2\SC(=S)N(Cc3ccco3)C2=O)cc1 the results were Cruzain inh Det inactive and Cruzain noTriton 10µM.
Screening CCn1c(SCC(=O)Nc2oc(-c3ccccc3)c(-c3ccccc3)c2C#N)nnc1-c1cc(OC)cc(OC)c1 returned Cruzain inh Det inactive and Cruzain noTriton 7.94µM.
Screening CCS(=O)(=O)c1nc(S(=O)(=O)c2ccc(Cl)cc2)c(NCc2ccc(Cl)cc2)s1 returned Cruzain inh Det inactive and Cruzain noTriton inconclusive.
Cc1cccc(CNc2ccnc(-c3ccccc3Cl)n2)c1 was read as Cruzain inh Det inactive and Cruzain noTriton inactive.
Screening COc1ccc(NC(=O)Cn2ccn(-c3ccc(F)c(F)c3)c(=O)c2=O)cc1Cl returned Cruzain inh Det inactive and Cruzain noTriton inconclusive.
For Cc1ccc(N2C(=O)CSC23C(=O)N(CC(=O)Nc2ccc(C(C)C)cc2)c2ccccc23)cc1C (stereo unspecified) the results were Cruzain inh Det inactive and Cruzain noTriton inconclusive.
Screening COc1ccc(OC)c(Nc2nc(C3CC3)nc3c2nnn3Cc2ccccc2)c1 returned Cruzain inh Det inactive and Cruzain noTriton inactive.
For Cc1ccccc1CN1C(=O)c2ccccc2Sc2ccc(C(=O)NCc3ccccc3)cc21 the results were Cruzain inh Det inactive and Cruzain noTriton 31.6µM.
`COc1ccc(OC)c(NC(=O)c2cnc(Nc3ccc(C)c(Cl)c3)c3ccccc23)c1` gave Cruzain inh Det inactive and Cruzain noTriton 6.3µM.
Screening Cc1ccc(CNC(=O)c2cc(S(=O)(=O)N3CCCC(C)C3)cn2C)cc1 (stereo unspecified) returned Cruzain inh Det inactive and Cruzain noTriton inactive.
Screening CCc1ccc(S(=O)(=O)c2c[nH]c3cc(OC)c(OC)cc3c2=O)cc1 returned Cruzain inh Det inactive and Cruzain noTriton inactive.
For CC(=O)Nc1ccc(NCc2nnc3n2CCCCC3)cc1 the results were Cruzain inh Det inactive and Cruzain noTriton inactive.
O=C(Nc1cccc(C(F)(F)F)c1)c1ccc2snnc2c1 was read as Cruzain inh Det inactive and Cruzain noTriton inactive.
Screening COCc1nnc(NC(=O)CCC2CCCCC2)s1 returned Cruzain inh Det inactive and Cruzain noTriton inactive.
For C[C@H](Br)C(=O)Nc1ccc(C(=O)O)c(O)c1 the results were Cruzain inh Det inactive and Cruzain noTriton inactive.
CC1CCC2(CC1)NC(=O)N(CC(=O)Nc1nc(-c3ccc(F)cc3)cs1)C2=O (stereo unspecified) was read as Cruzain inh Det inactive and Cruzain noTriton 25µM.
CC1Cc2ccccc2N1Cc1nc2cc(C(F)(F)F)ccc2c(=O)[nH]1 (stereo unspecified) was read as Cruzain inh Det inactive and Cruzain noTriton 25.1µM.
For COc1ccc(N(CC(=O)NCCc2ccccc2)S(=O)(=O)c2ccccc2)c(OC)c1 the results were Cruzain inh Det inactive and Cruzain noTriton inactive.
Nc1c(C(=O)c2ccccc2)sc(Nc2ccccc2)c1S(=O)(=O)c1ccccc1 was read as Cruzain inh Det inactive and Cruzain noTriton 7.9µM.
CCCCC[C@H](O)/C=C/[C@@H]1[C@@H](C/C=C\CCCC(=O)OC)[C@@H](O)C[C@H]1O was read as Cruzain inh Det 25µM and Cruzain noTriton inconclusive.
